HT1080 IDH1KD tx: qHTS for induction of synthetic lethality in tumor cells producing 2HG: qHTS for the HT-1080-IDH1KD cell line. HT-1080 IDH1 knockdown viability, ATP luminescence, 48 h. Potency, µM (series often up to 46.1 µM), for the others: at the top dose activity, negative = toxicity, most hits filed as cytotoxic. 2% of 360,000 active. AID 686971, 2013;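 note: 0% = DMSO wells and -100% = cell-free medium wells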
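% activity derives from luminescence (CellTiter-Glo), normalised to DMSO and no-cell wells. HT-1080-IDH1KD cells, 750/well, had 48 h compound exposure at 37 °C.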
TGFb SMAD3 inh: qHTS for Inhibitors of TGF-b; HepG2 CAGA-GFP TGF-b/SMAD3 reporter, GFP fluorescence, 18 h; TGF-beta stimulated, 500 pg/mL final; Potency, µM (series often up to 46.1 µM), without a hit: top-dose activity, negative = inhibition, usual class: inhibitors; 1.2% of 410,000 active; AID 588855, 2011; note: % is set by controls: 0 for no effect and ±100 for the full control effect; nearly all actives have a fitted effect of over 65% in size
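HEPG2 CAGA-GFP cells (1000/well, DMEM with 1% FBS) were pre-incubated 2 h at 37 degrees C, given compound by pin tool, then stimulated with TGF-beta at 500 pg/mL final for 18 h before per-cell GFP fluorescence imaging.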
KB-V1 cytotox: qHTS assay for MDR1-selective chemotherapeutics: Primary screen using the drug-selected MDR subline cells KB-V1; 3.4% of 400,000 active; AID 1347076, 2019; Potency, µM (highest dose often 46.1 µM), hits mostly cytotoxic; KB-V1 MDR cells viability, CellTiter-Glo, 72 h; note: % is set by controls: 0 for no effect and ±100 for the full control effect; nearly all actives have a fitted effect of over 60% in size
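Following 72 h at 37 degrees C with compound, KB-V1 cell viability was read by CellTiter-Glo luminescence, medium being phenol-red-free DMEM plus 10% FBS; concentration-response parameters came from normalized, curve-fitted qHTS data.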
HT1080-NT tox: qHTS for induction of synthetic lethality in tumor cells producing 2HG: qHTS for the HT-1080-NT fibrosarcoma cell line. 1.6% of 360,000 active. HT-1080-NT fibrosarcoma viability, CellTiter-Glo ATP luminescence, 48 h. Potency, µM (series often up to 46.1 µM), for inactives: top-dose activity, negative = less viability, actives largely listed as cytotoxic;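 note: NT is the 2HG producing partner of a matched IDH1 knockdown line; 0% = DMSO-treated cells and -100% = media-only wells without cells; nearly all actives have a fitted effect of over 55% in size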
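Viability of the 2HG-overproducing fibrosarcoma line after 48 hours of compound exposure at 37 degrees C was determined by luminescence with CellTiter-Glo, and concentration-effect curves were then fitted and categorized.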
KB-3-1 cytotox: qHTS assay for MDR1-selective chemotherapeutics: Primary screen using the parental adenocarcinoma cell KB-3-1. KB-3-1 viability, CellTiter-Glo ATP luminescence, 72 h. 1.4% of 400,000 active. AID 1347075, 2019. Potency, µM (highest dose often 46.1 µM), most hits filed as cytotoxic; note: % is set by controls: 0 for no effect and ±100 for the full control effect; nearly all actives have a fitted effect of over 60% in size
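KB-3-1 cells, DMEM (no phenol red) + 10% FBS; compound by pin transfer, 72 h, 37 °C. Readout: CellTiter-Glo luminescence after 10 min. Data normalized, curve-fitted.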
HepG2 tox-1: qHTS for Inhibitors of TGF-b: Cytotox Counterscreen; 0.76% of 410,000 active; AID 588856, 2011; HepG2 CAGA-GFP viability, ATP luminescence, 18 h; Potency, µM (highest dose often 46.1 µM), inactives show at the highest dose activity change, negative = cytotoxicity, most hits filed as cytotoxic
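HepG2 CAGA-GFP cells (1000/well, DMEM with 1% FBS) received compound, then TGF-beta at 500 pg/mL final, and were incubated 18 hours at 37 degrees C. Viability was read by CellTiter-Glo luminescence. Media-only wells were set as complete cell-killing and DMSO as no toxicity.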
TGFb confirm: qHTS for Inhibitors of TGF-b: Confirmation of Cherry Picks; HepG2 CAGA-GFP TGF-b reporter, GFP fluorescence, 18 h; cells stimulated with TGF-beta, 500 pg/mL; shares compounds with TGFb SMAD3 inh; Potency, µM (titrated, usually from 46.1 µM), inactives show at the highest dose activity, negative = inhibition, usual class: inhibitors; 63% of 1,600 active; note: % is set by controls: 0 for no effect and ±100 for the full control effect; nearly all actives have a fitted effect of over 65% in size
HepG2 tox-2: qHTS for Inhibitors of TGF-b: Cytotox Counterscreen for Cherry Picks. HepG2 CAGA-GFP viability, ATP luminescence, 18 h; cells stimulated with TGF-beta, 500 pg/mL. Potency, µM (highest dose often 46.1 µM), for the others: top-dose activity, negative = cytotoxicity, actives largely listed as inhibitors. 27% of 1,600 active. shares compounds with TGFb SMAD3 inh. AID 720535, 2013; note: % is set by controls: 0 for no effect and ±100 for the full control effect; nearly all actives have a fitted effect of over 70% in size
TGFb CCL64 inh: qHTS for Inhibitors of TGF-b: CCL64 Cells Orthogonal Assay for Cherry Picks. shares compounds with TGFb SMAD3 inh. CCL64 CAGA-GFP reporter, TGF-b stimulated, GFP fluorescence, 18 h. Potency, µM (series often up to 46.1 µM), inactives show at the highest dose activity, negative = inhibition, most hits filed as inhibitors. 41% of 1,600 active. AID 720536, 2013; note: nearly all actives have a fitted effect of over 65% in size
COP TGFb inh: qHTS for Inhibitors of TGF-b: Hit Validation in HepG2 Cells using COP promoter | shares compounds with TGFb SMAD3 inh | Potency, µM (doses to about 46.1 µM), inactives show at the highest dose activity, negative = inhibition, most hits filed as inhibitors | AID 720537, 2013 | HepG2 COP-GFP TGF-b reporter, GFP fluorescence, 18 h; cells stimulated by added recombinant TGF-beta | 3% of 1,600 active; note: nearly all actives have a fitted effect of over 70% in size
An asterisk follows results filed as active; i = inactive; ? = inconclusive; · = no result given; [ ] = remark or other dose. Hits are enriched below; roughly 6.6% of the tested compounds scored in any of these assays. Calls come from the whole dose curve; as a rule, active = well fitted curve in the direction sought with a large enough effect; inconclusive = small, poorly fitted or top-dose-only effect, or another doubt; inactive = no such curve, though single readings can be large; an effect the other way counts as inactive or inconclusive. Potency is the fitted concentration of half-maximal effect.

SMILES	HT1080 IDH1KD tx	TGFb SMAD3 inh	KB-V1 cytotox	HT1080-NT tox	KB-3-1 cytotox	HepG2 tox-1	TGFb confirm	HepG2 tox-2	TGFb CCL64 inh	COP TGFb inh
COc1cc(OC)c(NC(=O)c2c(C)oc3nc(C)nc(N4CCOCC4)c23)cc1Cl	·	-2%	·	·	·	-1%	·	·	·	·
COc1ccc(C(=O)Oc2ccc(F)cc2C(=O)/C=C/c2ccc(OC)c(OC)c2)cc1	?	0%	?	?	i	-12%	·	·	·	·
Cn1ccc2cc(S(=O)(=O)N3CCCN(C(=O)Nc4ccccc4Br)CC3)ccc21	·	-32%	i	·	i	-7%	·	·	·	·
CC(=O)c1ccc(N2CCN(S(=O)(=O)c3csc(C(N)=O)c3)CC2)cc1	?	13%	?	-27%	i	-9%	·	·	·	·
O=C(O)c1ccc(Nc2nc(-c3ccccc3)nc3ccccc23)cc1	-16%	-10%	i	-27%	i	-29%	·	·	·	·
CCc1cc(SC#N)cc(C)c1N	-17%	?	i	6%	i	-1%	·	·	·	·
Fc1ccc(CNc2nc(-c3ccccc3)nc3ccccc23)cc1	-18%	18µM*	i	?	i	2%	?	?	?	33%
Cc1nnc(N/N=C/c2ccc(-c3ccc(Br)cc3)o2)n1N	?	?	i	?	i	-104%	·	·	·	·
COc1ccc(-c2csc(NC(C)c3nc4cc(C(F)(F)F)ccc4n3CCOCCO)n2)cc1 (stereo not drawn)	?	13µM*	i	-24%	?	-23%	23µM*	?	?	5%
CCC1Sc2ccc(S(=O)(=O)CCC(=O)Nc3ccc(NC(C)=O)cc3)cc2NC1=O (stereo not drawn)	2%	0%	?	16%	i	-1%	·	·	·	·
COCCNc1nc(NCc2cccs2)nc2ccsc12	15%	13µM*	i	19%	i	-12%	6.5µM*	?	?	42%
Cc1ccc(C)c(NS(=O)(=O)c2cc(C(=O)NCCC3=CCCCC3)ccc2C)c1	?	20µM*	?	?	i	-15%	?	?	?	37%
CCc1ccc(NC(=O)CN2C(=O)C3(SCC(=O)N3c3ccccc3)c3ccccc32)cc1 (stereo not drawn)	·	-10%	i	·	i	-23%	·	·	·	·
CC(=O)c1cccc(NC(=O)c2noc3c2CCCC3)c1	·	2%	?	·	i	-22%	·	·	·	·
c1ccc(N2CCN(c3ncnc4c3nc3n4CCCC3)CC2)cc1	·	-18%	·	·	·	-3%	·	·	·	·
Cc1ccsc1/C=N/NC(=O)c1cc(-c2ccncc2)nc2ccccc12	0.92µM*	?	?	?	1.2µM*	-14%	-71%	-27%	6.5µM*	-16%
Cc1ccc(S(=O)(=O)C2CCN(c3nc(-c4cccs4)nc4ccccc34)CC2)cc1	19%	·	·	-1%	·	·	·	·	·	·
CCc1ccccc1N(C)S(=O)(=O)c1ccc2c(c1)C(C)(C)C(=O)N2C	·	6%	i	·	i	-19%	·	·	·	·
COc1ccc(NC(=O)C[C@H]2C(=O)N(c3ccc(Br)cc3)C[C@@H]2CSC)cc1	-29%	-9%	i	-20%	i	-39%	·	·	·	·
C[C@H](NC(=O)c1[nH]cnc1C(=O)Nc1ccc(CNC(=O)OC(C)(C)C)cc1)C(=O)OC(C)(C)C	-24%	16µM*	i	?	?	4%	?	?	-28%	38%
CCc1ccc(NC(=O)c2ccc3c(c2)nnn3CC)cc1	·	27%	i	·	i	8%	·	·	·	·
Fc1cccc(Cc2c(-c3ccco3)nc3c4ccccc4ccn23)c1	?	10µM*	?	?	i	11µM*	18µM*	?	16µM*	3%
Clc1ccc(-c2ccc(CNCCSc3nnnn3-c3ccccc3)o2)cc1	·	?	i	·	i	-57%	·	·	·	·
COc1ccc(CNC(=O)Cn2ncc3c4ccccc4n(Cc4cccc(Cl)c4)c3c2=O)cc1	·	-4%	i	·	i	-5%	·	·	·	·
O=C1Nc2ccccc2N=C(c2ccc3c(c2)OCO3)C1N(C(=O)c1ccnc2ccccc12)c1ccccc1 (stereo not drawn)	?	16µM*	?	?	?	-13%	23µM*	-24%	?	49%
